Experimental findings from PubChem BioAssay are described below.

Test [1] concerns Plasmodium falciparum Sir2 (PF13_0152, Sir2A). The experiment in a line: Plasmodium falciparum Sir2A binding compounds – biochemical, small-molecule microarray, 635 nm fluorescence, primary screen (AID 1098).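 Also: score merges spot fluorescence intensity with its signal-to-noise ratio.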 Particulars: fluorescence 635 nm, higher = more signal.
Test [2] can be described thus: probe aDKK1 binding to arrayed compounds – biochemical, biotinylated probe, 635/667 nm fluorescence, primary screen (AID 1099).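 Also: score merges 667nm spot fluorescence with signal to noise across triplicate slides.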 As to conditions: small-molecule microarray, higher = more signal.
A short description of test [3]: probe aCHRDL2 binding to arrayed compounds – biochemical, biotinylated probe, 635/667 nm fluorescence, primary screen (AID 1100). As to conditions: small-molecule microarray, higher = more signal.
Test [4] can be described thus: change in splice reporter luminescence, either direction, cell-based, HEK293, spliceosome inhibition project, primary screen (AID 1101).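 Also: HEK293 cells carrying a splicing-competent luciferase reporter gene; test concentration not given here.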 As to conditions: HEK293 splicing luciferase reporter, 24 h, higher = more signal, called active from +8 up or from −8 down. A general note: In a reporter assay the amount or activity of a reporter protein is the signal.
For test [5], the target named is Fibroblast growth factor 10 (Homo sapiens) (UniProt O15520). Kind of test: compounds binding fibroblast growth factor 10 – biochemical, small-molecule microarray, 635 nm fluorescence, primary screen (AID 1102). Particulars: FGF10 binding, fluorescence 635 nm, higher = more signal.
Chain of Fibroblast growth factor 10 (Homo sapiens) (O15520 whole entry, looked up): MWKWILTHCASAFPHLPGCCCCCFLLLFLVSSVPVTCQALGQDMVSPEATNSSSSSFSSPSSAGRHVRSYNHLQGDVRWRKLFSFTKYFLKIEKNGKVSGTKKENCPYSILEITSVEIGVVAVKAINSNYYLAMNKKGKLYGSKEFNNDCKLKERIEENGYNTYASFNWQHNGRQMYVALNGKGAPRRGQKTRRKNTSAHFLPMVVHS
The test system of test [6] is glycogen synthase kinase-3 (GSK3A per assay name; protocol says GSK3B). The experiment in a line: compounds binding glycogen synthase kinase-3 – biochemical, small-molecule microarray, 635 nm fluorescence, GSK3A, primary screen (AID 1103). Also: the record names both GSK3A and GSK3B. As to conditions: fluorescence 635 nm, higher = more signal.
Test [7] has as its target Epidermal growth factor receptor (Homo sapiens) (UniProt P00533). The experiment in a line: compounds binding epidermal growth factor receptor – biochemical, small-molecule microarray, 635 nm fluorescence, primary screen (AID 1104).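 Also: score merges 667 nm emission intensity with spot signal to noise over triplicate slides.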 As to conditions: EGFR binding, higher = more signal.
Test [8] concerns the target Follistatin-related protein 3 (Homo sapiens) (UniProt O95633). The experiment in a line: compounds binding follistatin-related protein 3 – biochemical, small-molecule microarray, 635 nm fluorescence, primary screen (AID 1105).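 Also: score merges emission near 667 nm and signal to noise per printed spot across three slides.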 As to conditions: FSTL3 binding, higher = more signal.
Test [9] addresses Dickkopf-related protein 1 (Homo sapiens) (UniProt O94907). Kind of test: small molecules binding DKK1 protein – biochemical, small-molecule microarray, 635 nm fluorescence scan, primary screen (AID 1106).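 Also: score merges emission near 667 nm with signal to noise over three replicate slides.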 Particulars: higher = more signal.
The subject of test [10] is Inhibin beta A chain (activin A). The experiment in a line: small molecules binding activin A – biochemical, small-molecule microarray, 635 nm fluorescence scan, primary screen (AID 1107).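 Also: mouse activin A protein probed at 4.33 µg/mL on printed slides; score merges bound-protein fluorescence near 667 nm with spot signal-to-noise.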 Particulars: INHBA, higher = more signal.
In test [11] the test system is Human papillomavirus type 1a protein E7 (residues 44-93). Kind of test: small molecules binding HPV E7 44-93 – biochemical, small-molecule microarray, residues 44-93, 635 nm fluorescence, primary screen (AID 1108).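 Also: E7 fragment applied at 1 µg/mL in TBST for 1 h at 4 C; score combines spot fluorescence with its signal to noise ratio.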 Particulars: fluorescence 635 nm, higher = more signal.
The nature of test [12]: hepatitis C replication reporter changes, two-sided – Huh7 cells, luciferase reporter, HCV replication inhibitor project, primary screen (AID 1109).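 Also: huh7 hepatoma cells harbouring a luciferase neomycin HCV replicon reporter; luciferase luminescence as measure of HCV replicon replication; test concentration not given here.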 Particulars: Huh7 HCV replicon luciferase reporter, 48 h; higher = more signal.
Test [13] has as its target Left-right determination factor 2 (Homo sapiens) (UniProt O00292). Kind of test: small molecules binding LEFTY2 protein – biochemical, small-molecule microarray, 635 nm fluorescence scan, primary screen (AID 1110). As to conditions: higher = more signal.
The target of test [14] is Calmodulin-1 (Homo sapiens) (UniProt P0DP23). Kind of test: small molecules binding calmodulin-1 with EGTA – biochemical, small-molecule microarray, Cy5-labelled CALM1, profiling panel (AID 1111).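 Also: labelled calmodulin applied in Tris saline Tween buffer holding calcium plus EGTA and DTT.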 Particulars: Cy5-CALM1 binding fluorescence, higher = more signal.
Test [15] has the same target. Kind of test: small molecules binding Ca-loaded calmodulin-1 – biochemical, small-molecule microarray, Cy5-labelled CALM1, plus calcium, artefact control for SMM control-protein annotation, profiling panel (AID 1112).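 Also: score merges spot fluorescence with signal to noise from triplicate slides.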 As to conditions: Cy5-CALM1 binding fluorescence, higher = more signal.
The nature of test [16]: probe aWnt5a binding to arrayed compounds – biochemical, biotinylated probe, 635/667 nm fluorescence, primary screen (AID 1113).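 Also: score merges 667 nm fluorescence intensity with signal-to-noise per printed feature.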 Particulars: small-molecule microarray, higher = more signal.
A short description of test [17]: probe aShh binding to arrayed compounds – biochemical, biotinylated probe, 635/667 nm fluorescence, primary screen (AID 1114).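 Also: probe is biotin-labelled aShh protein from a stem cell growth factor screen; measures binding of labelled protein to compounds printed on the slide; score merges feature fluorescence at 667 nm with signal-to-noise.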 Particulars: small-molecule microarray, higher = more signal.
Test [18] in a line: probe aNog binding to arrayed compounds – biochemical, biotinylated probe, 635/667 nm fluorescence, primary screen (AID 1115).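 Also: probe is biotinylated aNog protein used at 0.15 µg/mL for 1 h at 4 C; z-score combines 667 nm fluorescence of each spot with its signal to noise.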 Particulars: small-molecule microarray, higher = more signal.
Test [19] concerns the target Torsin-1A-interacting protein 1 (Homo sapiens) (UniProt Q5JTV8). Kind of test: compound microarray binding of lysate hLAP1 – cell lysate, small-molecule microarray, COS7 lysate, 635/667 nm fluorescence, primary screen (AID 1116). Particulars: 635 nm fluorescence, higher = more signal.
For test [20], the target named is Alpha-bungarotoxin (Bungarus multicinctus) (UniProt P60615). The experiment in a line: compounds binding labelled alpha-BTX control protein – biochemical, small-molecule microarray, Alexa647 label, 635/667 nm fluorescence, artefact control for SMM control protein annotation, profiling panel (AID 1117). As to conditions: alpha-BTX-A647 binding fluorescence, higher = more signal.
Chain of Alpha-bungarotoxin (Bungarus multicinctus) (P60615 whole entry, looked up): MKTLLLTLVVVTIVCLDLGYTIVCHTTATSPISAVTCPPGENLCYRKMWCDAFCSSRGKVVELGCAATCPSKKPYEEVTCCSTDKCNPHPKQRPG

SMILES strings stand for the structures. Calls of active or inactive are those of the source.

Chain of Dickkopf-related protein 1 (Homo sapiens) (O94907 whole entry, looked up): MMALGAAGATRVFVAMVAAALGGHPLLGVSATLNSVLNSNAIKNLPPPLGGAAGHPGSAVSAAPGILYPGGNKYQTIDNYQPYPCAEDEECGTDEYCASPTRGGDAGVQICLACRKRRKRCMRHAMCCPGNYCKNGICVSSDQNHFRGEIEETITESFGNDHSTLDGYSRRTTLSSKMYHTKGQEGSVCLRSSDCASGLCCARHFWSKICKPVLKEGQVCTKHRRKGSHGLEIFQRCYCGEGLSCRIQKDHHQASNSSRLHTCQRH
Chain of Torsin-1A-interacting protein 1 (Homo sapiens) (Q5JTV8 whole entry, looked up): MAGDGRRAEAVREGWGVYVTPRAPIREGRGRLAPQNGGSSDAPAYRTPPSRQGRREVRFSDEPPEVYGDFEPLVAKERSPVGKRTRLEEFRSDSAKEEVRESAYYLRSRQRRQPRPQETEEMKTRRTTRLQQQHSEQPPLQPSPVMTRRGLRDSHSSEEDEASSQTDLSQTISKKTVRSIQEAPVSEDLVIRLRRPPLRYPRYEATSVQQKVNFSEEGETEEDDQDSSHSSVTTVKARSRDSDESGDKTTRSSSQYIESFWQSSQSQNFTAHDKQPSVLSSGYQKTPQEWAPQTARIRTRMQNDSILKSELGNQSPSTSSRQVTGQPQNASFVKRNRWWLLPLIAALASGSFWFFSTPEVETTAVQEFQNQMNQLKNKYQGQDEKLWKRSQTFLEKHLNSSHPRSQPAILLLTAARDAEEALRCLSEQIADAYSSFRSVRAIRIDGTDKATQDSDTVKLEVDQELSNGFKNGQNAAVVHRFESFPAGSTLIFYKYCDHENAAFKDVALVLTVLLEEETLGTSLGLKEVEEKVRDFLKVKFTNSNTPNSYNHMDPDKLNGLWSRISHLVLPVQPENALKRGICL
Chain of Left-right determination factor 2 (Homo sapiens) (O00292 whole entry, looked up): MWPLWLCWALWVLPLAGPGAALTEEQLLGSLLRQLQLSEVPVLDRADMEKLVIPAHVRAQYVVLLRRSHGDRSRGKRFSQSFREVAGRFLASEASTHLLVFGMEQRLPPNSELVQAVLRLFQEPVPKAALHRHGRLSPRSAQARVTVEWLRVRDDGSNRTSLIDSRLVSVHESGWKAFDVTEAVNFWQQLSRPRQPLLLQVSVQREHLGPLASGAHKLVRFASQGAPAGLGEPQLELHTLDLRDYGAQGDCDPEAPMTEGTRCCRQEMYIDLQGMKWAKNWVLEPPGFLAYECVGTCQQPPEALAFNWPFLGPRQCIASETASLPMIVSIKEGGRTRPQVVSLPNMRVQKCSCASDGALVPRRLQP
Chain of Follistatin-related protein 3 (Homo sapiens) (O95633 whole entry, looked up): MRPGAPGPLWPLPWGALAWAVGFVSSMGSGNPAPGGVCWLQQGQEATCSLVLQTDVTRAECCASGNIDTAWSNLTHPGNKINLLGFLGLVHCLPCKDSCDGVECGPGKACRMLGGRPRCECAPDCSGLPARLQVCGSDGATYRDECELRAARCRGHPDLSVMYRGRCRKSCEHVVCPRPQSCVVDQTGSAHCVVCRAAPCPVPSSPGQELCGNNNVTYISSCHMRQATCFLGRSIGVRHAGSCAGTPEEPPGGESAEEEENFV
Chain of Epidermal growth factor receptor (Homo sapiens) (P00533 whole entry, looked up): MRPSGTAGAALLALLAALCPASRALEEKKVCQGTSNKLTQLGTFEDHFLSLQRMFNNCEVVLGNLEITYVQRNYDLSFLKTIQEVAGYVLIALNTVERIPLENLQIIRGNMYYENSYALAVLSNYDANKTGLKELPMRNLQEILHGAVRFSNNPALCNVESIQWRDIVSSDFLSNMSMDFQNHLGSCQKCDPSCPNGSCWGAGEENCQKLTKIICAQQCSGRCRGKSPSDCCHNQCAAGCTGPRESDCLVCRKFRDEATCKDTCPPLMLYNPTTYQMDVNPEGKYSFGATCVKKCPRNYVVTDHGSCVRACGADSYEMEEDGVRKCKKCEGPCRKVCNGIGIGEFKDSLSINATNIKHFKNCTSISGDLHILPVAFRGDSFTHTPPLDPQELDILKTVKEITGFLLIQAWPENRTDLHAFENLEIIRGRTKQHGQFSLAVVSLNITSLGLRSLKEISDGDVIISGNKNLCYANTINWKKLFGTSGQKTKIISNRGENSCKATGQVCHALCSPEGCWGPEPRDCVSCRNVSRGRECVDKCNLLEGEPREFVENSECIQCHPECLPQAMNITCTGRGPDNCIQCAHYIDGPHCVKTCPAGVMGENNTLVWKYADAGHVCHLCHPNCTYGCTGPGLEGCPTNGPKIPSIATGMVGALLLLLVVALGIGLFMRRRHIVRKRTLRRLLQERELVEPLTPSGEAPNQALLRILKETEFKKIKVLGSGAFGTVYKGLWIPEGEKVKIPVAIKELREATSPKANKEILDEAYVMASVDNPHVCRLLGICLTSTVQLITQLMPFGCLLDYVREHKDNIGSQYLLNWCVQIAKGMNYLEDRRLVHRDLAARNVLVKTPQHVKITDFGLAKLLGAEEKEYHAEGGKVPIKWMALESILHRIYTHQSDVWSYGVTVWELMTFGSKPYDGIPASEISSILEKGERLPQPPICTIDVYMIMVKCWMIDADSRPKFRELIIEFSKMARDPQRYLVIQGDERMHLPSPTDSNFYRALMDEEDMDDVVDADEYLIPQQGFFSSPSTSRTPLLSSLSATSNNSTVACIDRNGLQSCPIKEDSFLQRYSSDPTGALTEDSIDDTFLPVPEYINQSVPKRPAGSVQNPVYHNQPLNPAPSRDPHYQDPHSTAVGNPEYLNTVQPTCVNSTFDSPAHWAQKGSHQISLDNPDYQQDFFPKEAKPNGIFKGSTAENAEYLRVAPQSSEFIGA

Regarding `CC(C)NC(=O)[C@@H]1c2ccccc2C(=O)N(CC23CC4CC(CC(C4)C2)C3)[C@H]1c1ccc(CO)cc1`, the composite z-score was 1.45 in [1]; 0.171 in test [2]; 0.46 in [3]; 0.596 in test [5]; 1.23 in [6]; 0.582 in test [7]. Also, the composite z-score in [8] was determined as 1.28; in test [9], 0.651; in test [10], 0.43; in test [11], 1.36; in test [13], 0.606; in [14], 0.324. Also, the composite z-score was -0.291 in [15]; -0.0835 in test [16]; 0.439 in test [17]; -0.338 in test [18]; 0.774 in test [19]; 0.812 in test [20]. For the same compound, the z-score was -1.21 (inactive) in test [4] and -1.67 in test [12].

With `COC(=O)[C@@H]1N=C(c2ccc(OCCCO)cc2)O[C@@H]1c1ccccc1N=[N+]=[N-]`, the composite z-score in [1] was 1.47; in [2] it was 1.14; in [3] it was 1.37; in test [5] it was 0.046; in test [6], 0.981; in test [7], -0.356. In addition, the composite z-score in test [8] is -0.0503; in [9], -0.68; in test [10], 1.08; in test [11] it was 0.515; in test [13], -0.187; in test [14], 1.54. Further, the composite z-score in test [15] is 1.04; in test [16] it was -0.0445; in test [17], 0.214; in test [18], 0.619; in [19], 1.27; in test [20], 1.42. The z-score in [4] was -1.99 (inactive); in test [12], -1.66.

Turning to `Cc1cc2c(c(=O)o1)[C@H](O)[C@H]1O[C@H]1C2=O`, the composite z-score was 0.412 in [1]; -0.178 in [2]; -0.245 in [3]; 0.88 in [5]; 0.191 in test [6]; 0.0205 in test [7]. For the same compound, the composite z-score in test [8] was -0.139; in test [9], -0.0438; in test [10], 0.623; in test [11], -1.5; in test [13], 0.761; in test [14], -0.766. Moreover, the composite z-score in test [15] was -1.38; in test [16] it was -0.208; in [17], 0.0048; in [18], -0.359; in test [19] it was 0.17; in test [20] it was 0.0658. Also, the figures for the z-score in [4] and in test [12] were -0.331 (inactive) and -2.16, respectively.

For the compound `CC(C)CON=C1[C@H]2CCn3c(=O)n(-c4ccccc4)c(=O)n3[C@H]2[C@H](O)[C@@H]2O[C@H]12`, the composite z-score in test [1] is 0.734; in test [2] it was -0.217; in [3] it was -0.481; in test [5] it was 0.229; in [6], 0.298; in test [7], 0.481. Besides, the composite z-score in test [8] is 0.532; in test [9], 1.2; in test [10] it was -0.0603; in test [11], -0.626; in test [13], 0.598; in test [14] it was -0.148. Besides, the composite z-score was -0.687 in test [15]; -0.291 in test [16]; -0.267 in test [17]; -0.269 in [18]; 0.14 in [19]; 0.0478 in [20]. For the same compound, the z-score in test [4] was -0.271 (inactive); in test [12], -2.53.

`COCCOC(=O)N1C(=O)[C@@]2(c3cc(C#CCNC(N)=O)ccc31)[C@H](c1ccccc1OCCO)N1[C@H](c3ccccc3)[C@H](c3ccccc3)OC(=O)[C@H]1[C@@H]2C(=O)N1CCN(c2ncccn2)CC1`: the composite z-score in test [1] was found to be 1.61; in test [2], 0.376; in test [3] it was 0.702; in [5], 1.15; in test [6] it was 0.375; in test [7], 0.315. For the same compound, the composite z-score in [8] came out at 0.623; in test [9], 0.0239; in test [10], 1.35; in [11], 0.648; in [13], 0.377; in test [14], 0.821. For the same compound, the composite z-score in test [15] is 0.749; in test [16], 0.0326; in test [17], -0.108; in test [18], -0.105; in test [19], 1.01; in test [20] it was 2.14. In addition, the z-score is -0.099 (inactive) in [4] and -0.672 in test [12].
